This is part of a sample that, as a whole, favours compounds with a hit. Of some 83,000 tested, about 20% had one in any assay.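 Cell lines were cultured in 96-well plates, exposed to a single compound concentration, and assessed for percent growth 48 hours later.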 A number with no mark means an inactive call. The source made the active and inactive calls. Rule for the calls: active = growth percent below 10; inactive = the rest.

Some test systems named below: HCT-15 colon; HT29 colon; SNB-75 CNS; SNB-19 CNS; U251 CNS; PC-3 prostate; SK-MEL-5 melanoma; UACC-62 melanoma; LOX IMVI melanoma; SK-MEL-28 melanoma.
Assay in all cases: NCI-60 one-dose screen, 48 h (100 = growth as untreated, 0 = no growth, -100 = all killed)
What all share (details): 10 µM unless noted

Take `C=C(C)Cn1c(SCC(=O)c2cccs2)nc2sc3c(c2c1=O)CCCC3`: the growth is 22.7% with HCT-15 colon; 38.9% in the experiment with HT29 colon; 62.6% in the experiment on SNB-75 CNS; 45.1% in the experiment with SNB-19 CNS; 36.3% in the experiment with U251 CNS; 48.6% in the experiment on PC-3 prostate. Moreover, the growth is 36.4% in the experiment on SK-MEL-5 melanoma, 44.8% in the experiment on UACC-62 melanoma, 4.51% (active) in the experiment on LOX IMVI melanoma and 55.3% in the experiment with SK-MEL-28 melanoma.

Consider `CC(C)(C)n1cc(-c2ccnc(NCCNS(=O)(=O)c3ccc(Br)cc3)c2)c(-c2cccc(O)c2)n1`, for which the growth with HCT-15 colon is -0.0275% (active); with HT29 colon it was -11% (active); in the experiment on SNB-75 CNS, 19.4%; in the experiment with SNB-19 CNS it was 52.3%; with U251 CNS it was 21.7%; with PC-3 prostate it was 25.4%. Further, the growth was -19% (active) with SK-MEL-5 melanoma, 49.6% in the experiment on UACC-62 melanoma, 12.7% with LOX IMVI melanoma and 38.5% with SK-MEL-28 melanoma.

In the case of `O=C1c2c(c3c4cc(F)ccc4oc3c3[nH]c4ccccc4c23)C(=O)N1O`, the growth was 33.2% in the experiment on HCT-15 colon; 31.4% in the experiment with HT29 colon; 10.3% with SNB-75 CNS; 26.7% in the experiment on SNB-19 CNS; 24.5% in the experiment on U251 CNS; 32.3% with PC-3 prostate. The growth in the experiment on SK-MEL-5 melanoma is -30% (active); with UACC-62 melanoma it was 3.37% (active); in the experiment with LOX IMVI melanoma, -25.3% (active); in the experiment on SK-MEL-28 melanoma, 29%.

Regarding `O=C(Nc1ccc(Cl)cc1)C1=NCCCCN1`, the growth is 55.4% with HCT-15 colon; 89.6% with HT29 colon; 95.6% in the experiment on SNB-75 CNS; 101% in the experiment with SNB-19 CNS; 90.9% in the experiment with U251 CNS; 73% in the experiment with PC-3 prostate. Further, the growth in the experiment with SK-MEL-5 melanoma is 93.6%; with UACC-62 melanoma it was 45.1%; in the experiment with LOX IMVI melanoma, 30.5%; with SK-MEL-28 melanoma it was 111%.

Regarding `Cc1ccc(-c2nc(C#N)c(S(=O)(=O)n3nc(C)cc3N)o2)cc1`, the growth with HCT-15 colon is 49.2%; in the experiment with HT29 colon it was 50.1%; in the experiment with SNB-75 CNS, 97.6%; in the experiment with SNB-19 CNS it was 97.5%; with U251 CNS it was 95.4%; with PC-3 prostate, 85%. In addition, the growth was 90% in the experiment with SK-MEL-5 melanoma, 96.1% in the experiment with UACC-62 melanoma, 56.4% with LOX IMVI melanoma and 93.8% with SK-MEL-28 melanoma.

Take `COc1ccc(Cn2cc(C(=O)N=Nc3c(O)[nH]c4ccc(Br)cc34)nn2)cc1`: the growth with HCT-15 colon was 105%; in the experiment with HT29 colon it was 88.5%; in the experiment on SNB-75 CNS, 112%; in the experiment on SNB-19 CNS, 97.3%; with U251 CNS, 105%; with PC-3 prostate, 99.8%. The growth in the experiment with SK-MEL-5 melanoma is 98.3%; with UACC-62 melanoma it was 97.2%; with LOX IMVI melanoma it was 107%; with SK-MEL-28 melanoma it was 115%.

As to `CC1OC(C(=O)N2CCN(CCO)CC2)CC1COC1CCCCC1` (stereo not given), the growth in the experiment with HCT-15 colon is 102% [50 µM]; in the experiment on HT29 colon, 106% [50 µM]; with SNB-75 CNS it was 88.3% [50 µM]; with SNB-19 CNS it was 93.9% [50 µM]; with U251 CNS, 99.4% [50 µM]; in the experiment with PC-3 prostate, 92.3% [50 µM]. Further, the growth with SK-MEL-5 melanoma is 95.8% [50 µM]; with UACC-62 melanoma, 87.7% [50 µM]; in the experiment with LOX IMVI melanoma, 96.4% [50 µM]; with SK-MEL-28 melanoma it was 106% [50 µM].

Take `O=C(Nc1ccc2[nH]ncc2c1)c1csc(Nc2ccccc2)n1`: the growth in the experiment on HCT-15 colon is 16.9%; in the experiment on HT29 colon, 11.8%; in the experiment on SNB-75 CNS, 36%; with SNB-19 CNS, 30.1%; in the experiment with U251 CNS, 28.7%; in the experiment on PC-3 prostate it was 38.7%. Besides, the growth in the experiment on SK-MEL-5 melanoma was 12.3%; with UACC-62 melanoma, 26.8%; with LOX IMVI melanoma, 40.8%; in the experiment with SK-MEL-28 melanoma it was 64.1%.

As for `O=C(OCC(O)C(=O)NC12CC3CC(CC(C3)C1)C2)c1cccc(Br)c1` (stereo not given), the growth was 95.2% in the experiment on HCT-15 colon; 93.5% with HT29 colon; 98.5% with SNB-75 CNS; 98.2% in the experiment with SNB-19 CNS; 97.5% with U251 CNS; 90.1% in the experiment on PC-3 prostate. The growth is 103% in the experiment on SK-MEL-5 melanoma, 92.9% in the experiment on UACC-62 melanoma, 95.2% in the experiment on LOX IMVI melanoma and 103% in the experiment with SK-MEL-28 melanoma.

Regarding `Cc1cc([N+](=O)[O-])ccc1NC(=O)c1ccc2c(c1)nc(-c1ccccc1)n2C1CCCCC1`, the growth was 51.9% in the experiment on HCT-15 colon; 44.5% in the experiment with HT29 colon; 80.9% with SNB-75 CNS; 119% in the experiment on SNB-19 CNS; 91.4% in the experiment on U251 CNS; 77.4% in the experiment on PC-3 prostate. The growth is 62.3% with SK-MEL-5 melanoma, 95% in the experiment on UACC-62 melanoma, 64% with LOX IMVI melanoma and 117% in the experiment with SK-MEL-28 melanoma.

`CC(C)(C)c1ccc(C(=O)Nc2sc3c(c2C#N)CCC(=O)C3)cc1`: the growth was -18.5% (active) in the experiment on HCT-15 colon; 5% (active) in the experiment with HT29 colon; -6.69% (active) in the experiment with SNB-75 CNS; 14.1% in the experiment on SNB-19 CNS; 16.4% in the experiment with U251 CNS; 8.36% (active) in the experiment with PC-3 prostate. Moreover, the growth in the experiment on SK-MEL-5 melanoma is -69.8% (active); with UACC-62 melanoma, 9.35% (active); with LOX IMVI melanoma it was 10.5%; in the experiment on SK-MEL-28 melanoma, 28.8%.

Turning to `N#C/C(=N\Nc1ccccc1)C(=O)Nc1cc(-c2ccccc2)nn1-c1ccccc1`, the growth with HCT-15 colon is 13.1%; in the experiment with HT29 colon, 31.5%; in the experiment with SNB-75 CNS it was 68.2%; with SNB-19 CNS it was 14.6%; with U251 CNS, 8.34% (active); in the experiment on PC-3 prostate, 10%. For the same molecule, the growth with SK-MEL-5 melanoma was -27.5% (active); in the experiment on UACC-62 melanoma, 14.2%; in the experiment on LOX IMVI melanoma, 52.9%; with SK-MEL-28 melanoma it was 44.9%.

For `CC1=NN(c2cccc(Cl)c2)C(=O)/C1=C\C=C\c1ccccc1`, the growth in the experiment on HCT-15 colon is 5% (active); with HT29 colon, -29.5% (active); with SNB-75 CNS, 50.9%; in the experiment with SNB-19 CNS, 37.5%; in the experiment on U251 CNS, -57.4% (active); in the experiment on PC-3 prostate it was 45.5%. Also, the growth is 5.05% (active) in the experiment on SK-MEL-5 melanoma, 28.2% in the experiment with UACC-62 melanoma, -87.9% (active) with LOX IMVI melanoma and -69.7% (active) in the experiment with SK-MEL-28 melanoma.

As for `CC(C)(C)[C@H](OCc1cn([C@H]2C[C@@H](O)[C@@H](CO)O2)c(=O)[nH]c1=O)c1ccc(C#Cc2ccccc2)cc1[N+](=O)[O-]`, the growth in the experiment with HCT-15 colon is 69.8%; in the experiment with HT29 colon, 62.3%; in the experiment with SNB-75 CNS, 67%; with SNB-19 CNS, 82.4%; in the experiment on U251 CNS, 68.9%; in the experiment with PC-3 prostate, 19.3%. Moreover, the growth is 75.4% with SK-MEL-5 melanoma, 66.9% in the experiment on UACC-62 melanoma, 84.7% in the experiment on LOX IMVI melanoma and 101% in the experiment on SK-MEL-28 melanoma.

The record behind these values is PubChem BioAssay (NCI).
